# Screens deposited in PubChem by The Scripps Research Institute Molecular Screening Center.
# CHRM1 PAM: potentiates human M1 receptor response to acetylcholine; CHO-K1 hM1, Fluo-8 calcium fluorescence, ACh EC20; 0% = ACh EC20, 100% = maximal ACh; activation, % at 3 µM; actives 0.088% (n = 360,000); in the data active = activation above about 19%, passing the limit was not always enough
# Target sequence (P11229 whole entry, looked up): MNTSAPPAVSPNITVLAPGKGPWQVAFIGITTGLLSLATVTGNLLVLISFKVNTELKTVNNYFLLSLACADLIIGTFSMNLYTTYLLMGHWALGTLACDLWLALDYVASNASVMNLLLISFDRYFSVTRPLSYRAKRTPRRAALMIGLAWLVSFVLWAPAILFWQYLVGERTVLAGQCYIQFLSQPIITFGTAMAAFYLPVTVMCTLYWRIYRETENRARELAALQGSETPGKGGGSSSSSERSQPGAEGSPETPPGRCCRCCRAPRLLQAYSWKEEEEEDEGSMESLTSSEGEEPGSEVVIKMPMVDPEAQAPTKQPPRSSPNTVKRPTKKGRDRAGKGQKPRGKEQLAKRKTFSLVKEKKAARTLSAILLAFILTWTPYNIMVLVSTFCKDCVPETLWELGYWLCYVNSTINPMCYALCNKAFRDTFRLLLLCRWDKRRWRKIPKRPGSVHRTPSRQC
# CHRM1 agonist: human M1 muscarinic receptor agonism; actives 0.33% (n = 360,000); P11229; activation, % at 3 µM; CHO-K1 hM1, Fluo-8 calcium fluorescence, agonist mode; 0% DMSO, 100% acetylcholine EC100; AID 588814;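 active = activation above the run's mean compound activation plus 3 SD, cut at about 16% in these data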;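 also: peak over basal fluorescence ratio within a 140 s kinetic read after compound addition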
# M1 antag: blocks human M1 muscarinic receptor; CHO-K1 hM1, Fluo-8 calcium fluorescence, ACh EC80 antagonist; actives 1.3% (n = 360,000); inhibition, % at 3 µM;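 active = percent inhibition above its own plate's cutoff, namely the mean of that plate's compound wells plus 3 SD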;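 also: peak over basal fluorescence ratio during 140 s after agonist addition; 0% = ACh EC80 plus DMSO and 100% = DMSO alone without agonist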
# CHO-K1 Ca antag: M1 antagonist counterscreen hit in parental CHO-K1 cells; AID 602250; inhibition, % at 3 µM; actives 0.6% (n = 360,000); ATP-induced calcium, Fluo-8 fluorescence;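 active = inhibition above a per-plate cutoff, the plate's mean sample inhibition plus 3 SD, cut at about 24% in these data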;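 also: 0% = DMSO plus EC80 ATP and 100% = DMSO alone without ATP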
# M1 ag parental: nonselective activator or artifact in parental CHO-K1 cells; Fluo-8 calcium fluorescence; scaled to maximal ATP response, vehicle zero; activation, % at 3 µM; actives 0.48% (n = 360,000); in the data active = activation above about 15%;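 also: untransfected CHO-K1 host cells lacking M1 receptor as counterscreen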
# CHO-K1 Ca PAM: nonselective activator or artifact in parental CHO-K1 calcium assay; AID 602247; actives 0.02% (n = 360,000); activation, % at 3 µM; ATP EC20, Fluo-8 calcium fluorescence; 0% at ATP EC20, 100% at ATP max;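 active = activation above the run cutoff, the mean activation of all test compounds plus 3 SD, cut at about 40% in these data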;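 also: peak over basal fluorescence ratio in a 140 s read after ATP addition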
# Numbers without * were called inactive. Shown are actives, neighbours in structure and some others; about 2.4% of the full set was active somewhere.
SMILES,CHRM1 PAM,CHRM1 agonist,M1 antag,CHO-K1 Ca antag,M1 ag parental,CHO-K1 Ca PAM
O=C(NCCc1ccc2c(c1)OCCO2)c1cc(S(=O)(=O)N2CCCC2)ccc1Br,5.6,-3.5,-10.7,-17.3,2.2,16.7
CCOc1cccc(-c2c(C(=O)N/N=C/c3ccc(Br)cc3)nnn2-c2nonc2N)c1,22.2,18.9*,5.6,1.4,1.2,-5.3
O=C(Nc1ccc(F)cc1)N1CCOCC1,-3.0,-2.5,4.2,-5.3,0.1,4.8
S=C(NCCc1ccccc1)Nc1cccc2cnccc12,-1.5,1.3,28.1,32.5*,12.0,-23.4
Cc1ccccc1C(=O)NC1CCN(CC(=O)N2CCCCC2C)CC1 (stereo not drawn),6.0,-10.5,-11.0,-7.9,0.8,0.0
c1ccc(CCCN2CCOCC2)cc1,13.3,-2.5,-15.3,-13.3,0.7,4.6
COc1cccc(OC)c1OCCCN1CCC(Cc2ccccc2)CC1,-24.1,-5.3,45.3*,13.0,5.5,-16.5
CC1(C)c2ssc(=S)c2-c2ccccc2N1C(=O)CSC1=NCCS1,-12.2,-3.5,12.1,-12.2,-0.2,10.8
Cc1cc(C)c(NC(=O)COC(=O)c2nc3nccc(C)n3n2)c(Cl)c1,9.1,-1.7,-9.4,-14.4,0.6,19.9
O=C(CCC1CCCC1)NCc1cccs1,-3.7,-4.6,3.6,2.2,-0.2,-2.8
COc1cccc(CNC(=O)Cn2c(=O)n(CCC(=O)N3CCCCC3)c(=O)c3sccc32)c1,-1.7,-1.7,4.2,-3.0,0.3,-1.9
Cc1ccc(C(=O)NNCC(=O)Nc2ccc(Cl)cc2F)cc1,12.6,-1.6,-11.1,-9.4,0.0,9.0
Cc1ccc(CCNC(=O)C2CCN(S(=O)(=O)c3c(C)nn(C)c3C)CC2)cc1,9.4,-5.0,-10.3,-19.2,1.1,17.9
COc1ccc(-c2c3c([nH]c(=S)c2C#N)CCC3)cc1,13.2,4.5,-16.9,26.2*,-0.6,-4.2
O=C(O)[C@@H]1CCCN1S(=O)(=O)c1cccc2cccnc12,-0.8,-1.1,4.5,17.2,-0.3,-20.3
NC(N)=N/N=C(\N=Nc1ccccc1)c1ccc(Cl)cc1,11.5,5.8,-12.6,-5.5,6.1,14.3
Cc1ccc(C2(C)NC(=O)N(CC(=O)NC(=O)NC(C)(C)C)C2=O)cc1 (stereo not drawn),8.2,1.3,-8.7,-20.2,2.9,15.5
CCOC1=C2[C@@H](CN(S(=O)(=O)c3ccc(C)cc3)[C@H]2c2ccccc2Cl)[C@H]2C(=O)N(C(C)(C)C)C(=O)[C@H]2C1,11.1,1.2,0.5,26.5*,-0.4,4.2
Cc1onc(-c2c(Cl)cccc2Cl)c1C(=O)N1CCc2ccccc2C1,-23.1,-6.3,40.7*,-10.2,0.2,19.9
COc1ccc(S(=O)(=O)n2c(N)nc3ccccc32)cc1,-33.6,-10.2,99.8*,0.0,0.8,-8.9
CN(C(=O)CN1C(=O)S/C(=C\c2ccccc2Cl)C1=O)C1CCS(=O)(=O)C1 (stereo not drawn),4.3,-11.0,-2.4,28.4*,1.2,20.4
O=C(CSc1nc2[nH]ncc2c(=O)n1-c1ccccc1)NCCc1ccccc1,0.9,-2.4,7.2,0.4,16.8*,17.7
CCCCc1ccc(NC(=O)CSc2nc(=O)n(CCN(C)C)c3c2CCC3)cc1,-0.4,-7.0,-3.5,-16.1,0.3,8.1
O=C(C(Cc1ccccc1)N1C(=O)c2ccccc2C1=O)N1CCc2ccccc21 (stereo not drawn),11.3,-0.8,-12.2,25.5*,-0.2,-7.4
Cc1ccc(/C=C2/NC(=O)N(Cc3ccccc3)C2=O)s1,-7.1,-1.5,10.9,27.4*,1.6,-7.5
SMILES,CHRM1 PAM,CHRM1 agonist,M1 antag,CHO-K1 Ca antag,M1 ag parental,CHO-K1 Ca PAM
CN1/C(=C\C=N\O)C(C)(C)c2ccccc21,5.3,-5.6,-1.6,-3.2,0.4,2.9
CCN(CC(=O)NC1CCS(=O)(=O)C1)S(=O)(=O)c1ccc(Br)cc1 (stereo not drawn),11.8,-3.4,-19.9,-8.8,1.4,13.0
CCOC(=O)c1ccc(NC(=O)NC2=NCCS2)cc1,3.9,2.1,-15.6,-5.4,0.6,17.1
Nc1nc2ccccc2n1S(=O)(=O)c1ccc([N+](=O)[O-])cc1,-30.7,-10.6,30.5,-4.2,0.8,10.3
O=C(NC1CCN(Cc2ccccc2)CC1)C1CCN(c2nnc(-n3cccc3)s2)CC1,-19.2,-13.9,51.0*,-0.9,-0.2,4.0
CCN(CC)S(=O)(=O)c1ccc(C(=O)Nc2cc(S(=O)(=O)N3CCOCC3)ccc2N2CCN(C)CC2)cc1,6.0,-8.4,2.6,13.8,-0.6,-17.5
COc1ccc(OC)c(S(=O)(=O)NCC(c2ccco2)N2CCc3ccccc32)c1 (stereo not drawn),24.4*,1.9,-24.2,-17.7,-0.5,5.0
CC(C)C[C@H]1CNC(=O)C(=O)N1CC1CCN(CC2CCC(C)CC2)CC1 (stereo partly drawn),-18.7,-11.3,39.1*,22.2,-0.3,-8.0
COCc1cc(C)nc(SCC[N+](C)(C)CC(=O)Nc2cccc(C(F)(F)F)c2)c1C#N,-20.0,-8.7,40.2*,3.7,-0.6,-16.1
COc1ccccc1C(=O)N(CCC1CCCN1C)c1nc2ccccc2s1 (stereo not drawn),-23.2,-3.3,51.0*,-9.8,6.5,2.0
Cc1ccc(NS(=O)(=O)c2ccc(C(=O)N3CC(C)OC(C)C3)cc2)cc1 (stereo not drawn),-6.3,39.4*,10.9,2.4,32.5*,-21.2
O=C(NCC(c1ccco1)N1CCCCC1)c1cccnc1 (stereo not drawn),-5.8,-8.8,-0.1,-16.7,-0.6,1.1
Cc1ccc(Cl)cc1NC(=O)C1CCCN1S(=O)(=O)c1ccc(-c2ccc(=O)[nH]n2)s1 (stereo not drawn),-1.9,-4.3,0.1,-7.8,2.0,18.6
COc1cc(/C=N/n2c(=S)[nH]nc(C)c2=O)cc([N+](=O)[O-])c1O,-8.1,-5.4,16.0,24.8*,5.2,-6.5
COc1ccc(CCNC(=O)c2ccc(CS(=O)(=O)Cc3ccc(C)cc3)o2)cc1OC,-6.4,2.2,3.3,-8.3,15.2*,9.4
CCOc1cc(S(=O)(=O)NCc2ccncc2)ccc1Cl,-18.7,0.8,23.2,55.2*,12.1,-15.2
O=c1c2cc(NC(=S)NCCCN3CCC(Cc4ccccc4)CC3)ccc2nc2n1CCCCC2,-25.9,-1.8,67.2*,-6.0,10.1,10.8
COc1ccc(C(=O)CN2C(=O)NC3(CCCCC3)C2=O)cc1OC,10.0,-2.1,-0.8,12.5,18.5*,-1.6
CN(C)c1ccc(NC(=O)N2CCOCC2)cc1,30.3*,-1.2,10.0,3.6,-0.4,-0.8
COc1ccc(N2CCN(CCCNC(=O)Cn3c(=O)c4cccn4c4ccccc43)CC2)cc1,-1.5,-3.5,-3.2,-8.4,0.3,1.1
